Results filed as inconclusive are left out. A number with no mark means an inactive call. Activity calls are given as the source filed them. The call rests on the fitted dose curve; in most records, active means well fitted inhibition curve with a large enough effect; inconclusive means small, poorly fitted or top-dose-only effect; inactive means flat fitted curve, though single readings scatter.
Tests used:
CRL-7250 = normal cell line; experiment: Cytotoxic Profiling of Annotated Libraries Using Quantitative High-Throughput Screening (AID 1296008); conditions: Five cell lines viability, CellTiter-Glo ATP luminescence, 48-72 h; max response: hits give low values; further: nearly all actives have a fitted effect of over 60% in size
How it was run: (§1)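 Cells exposed to compounds for 48 or 72 hr at 37 degrees Celsius. Viability read as ATP-coupled luminescence with CellTiter-Glo after 10 min at room temperature.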

HEK293 = experiment: as above; conditions: Five cell lines viability, CellTiter-Glo ATP luminescence, 48-72 h; max response: hits give low values
How it was run: as §1
On the % scale 0 is the no-effect control and ±100 the full control effect; potency means the concentration at half of the fitted maximal effect.

C[C@@H]1CCC2C(C)(C)[C@H](O)CC[C@]2(C)[C@@]12Cc1c(O)cc3c(c1O2)CNC3=O (stereo partly specified)
max response (CRL-7250): -75.1%
max response (HEK293): -94.6%

CCC(C)C(=O)OC1CC(C)C=C2C=CC(C)C(CCC(O)CC(O)CC(=O)O)C21 (stereo unspecified)
Potency (CRL-7250): 7090 nM (active)
max response (HEK293): -0.653%

COc1cc(C)c(C(=O)O[C@H]2[C@@H](OC(C)=O)[C@H](n3ccc(=O)[nH]c3=O)O[C@@H]2CO)c(OC)c1
max response (CRL-7250): -2.01%
max response (HEK293): -0.552%

COc1cccc(Nc2ncnn3ccc(CN4CC[C@@H](N)[C@H](O)C4)c23)c1
Potency (CRL-7250): 8200 nM (active)
Potency (HEK293): 13000 nM (active)

C#CCN(Cc1cc2c(=O)n(C)c(CN3CCN(C)CC3)nc2cc1Cl)c1ccc(C(=O)NCc2cccnc2)cc1
Potency (CRL-7250): 8.2 nM (active)
max response (HEK293): -130%

O=C(/C=C\c1ccc(O)cc1)N[C@@H](Cc1ccc(O)cc1)C(=O)O
max response (CRL-7250): -7.69%
max response (HEK293): 1.95%

N#Cc1cc(F)cc(-c2nc(-c3ccccn3)no2)c1
max response (CRL-7250): 1.54%
max response (HEK293): -8.23%

COc1c2c(c(C)c3c1C(=O)OC3)OC1(C)CC(O)C34OC(OC)(CC(OC(C)=O)C3(C)C1C2)OC4(C)C (stereo unspecified)
outcome (CRL-7250): inactive
max response (HEK293): -22.1%

CC1(C)CCC2(C(=O)OC3OC(CO)C(O)C(O)C3O)CCC3(C)C(=CCC4C5(C)CCC(OC6OC(C(=O)O)C(OC7OC(CO)C(O)C(O)C7O)C(OC7OC(CO)C(O)C(O)C7O)C6O)C(C)(C)C5CCC43C)C2C1 (stereo unspecified)
max response (CRL-7250): 3.03%
max response (HEK293): 4.12%

CC(CCC1(O)OC2CC3C4CCC5CC(O[C@@H]6O[C@H](CO)[C@@H](O)[C@H](O)[C@H]6O[C@@H]6O[C@@H](C)[C@H](O)[C@@H](O)[C@H]6O)C(O)CC5(C)C4CCC3(C)C2C1C)CO[C@@H]1O[C@H](CO)[C@@H](O)[C@H](O)[C@H]1O (stereo partly specified)
max response (CRL-7250): -4.35%
max response (HEK293): 0.184%

C=C1C[C@]23C[C@H]1[C@@H](O)C[C@H]2[C@@]12C=C[C@H](O)[C@@](C)(C(=O)O1)[C@H]2[C@@H]3C(=O)O
max response (CRL-7250): 0.0204%
max response (HEK293): -1.36%

CC(=O)O[C@@H]1C[C@@H](OC(C)=O)C(C)(C)/C=C/[C@H](C)[C@H](OC(C)=O)[C@@]2(O)C[C@H](C)[C@H](OC(=O)c3ccccc3)[C@@H]2/C=C/1C
max response (CRL-7250): -20.7%
max response (HEK293): -1.35%

O=S(=O)(NCC1CC1)c1ccc(Nc2nccc(N3CCCc4cc(O)ccc43)n2)cc1
Potency (CRL-7250): 1160 nM (active)
Potency (HEK293): 1640 nM (active)

COC(=O)/C=C/C12COC(C)(C)C1C(O)C(OC(C)=O)C1(C)C2CCC2(C)C(c3ccoc3)OC(=O)C3OC321 (stereo unspecified)
max response (CRL-7250): -1.53%
max response (HEK293): -22.6%

C[C@@H]1O[C@@H](O[C@H]2[C@H](O)[C@@H](O[C@@H]3O[C@H](CO)[C@@H](O)[C@H](O[C@@H]4O[C@H](CO)[C@@H](O)[C@H](O)[C@H]4O)[C@H]3O)[C@H](O[C@H]3CC[C@@]4(C)C(=CC[C@@H]5C4CC[C@@]4(C)C5C[C@@H]5OC6(CC[C@@](C)(CO[C@@H]7O[C@H](CO)[C@@H](O)[C@H](O)[C@H]7O)O6)[C@@H](C)[C@@H]54)C3)O[C@@H]2CO)[C@H](O)[C@H](O)[C@H]1OC1OC(CO)C(O)C(O)C1O (stereo partly specified)
max response (CRL-7250): -6.48%
max response (HEK293): -4.6%

C=C1C(O)C[C@@H]2C(C(=O)O)=CO[C@@H](O[C@@H]3O[C@H](CO)[C@@H](O)[C@H](O)[C@H]3OC(=O)c3ccc(O)cc3)[C@H]12 (stereo partly specified)
max response (CRL-7250): -1.69%
max response (HEK293): -0.967%

CC(C)(C)c1cc(Br)cc([C@H](CC(=O)O)NC(=O)CNC(=O)c2cc(O)cc(NC3=NCC(O)CN3)c2)c1 (stereo partly specified)
max response (CRL-7250): -6.62%
max response (HEK293): -3.62%

CC(=O)OC/C=C(\C)C(CC1C(C)=C(OC(C)=O)C(=O)C2C(C)(C)C(O)CCC12C)OC(C)=O (stereo unspecified)
max response (CRL-7250): 1.57%
max response (HEK293): -0.0321%

CC[C@H](NC(=O)[C@H](CS(=O)(=O)CC1CC1)N[C@@H](c1ccc(F)cc1)C(F)(F)F)C(=O)C(=O)NC1CC1
max response (CRL-7250): 3.55%
max response (HEK293): -20.2%

C/C=C/C=C/C(O)=C1\C(O)=C(C)C(=O)[C@@]2(C)OC(=O)[C@@](C)(NC(=O)/C=C/C(=O)O)[C@@H]12
max response (CRL-7250): -29.7%
max response (HEK293): -6.48%

Cc1cc(C(N)=O)ccc1-n1c(CCC(=O)O)ccc1-c1ccc(-n2ccnc2)cc1
max response (CRL-7250): 1.88%
max response (HEK293): -3.97%

Cc1c2cc(c(C(=O)O)c1C)OC1OC(C(O)C(O)C1O)C(O)C(O)C1OC(O2)C(O)C(O)C1O (stereo unspecified)
max response (CRL-7250): -20.3%
max response (HEK293): -0.813%

CC1(C)CC[C@]2(C(=O)O[C@@H]3O[C@H](CO)[C@@H](O)[C@H](O)[C@H]3O)CC[C@]3(C)C(=CCC4[C@@]5(C)C[C@@H](O)[C@H](O)[C@@](C)(CO)C5CC[C@]43C)C2[C@@H]1O (stereo partly specified)
max response (CRL-7250): 1.08%
max response (HEK293): -3.93%

C=C(C)C1CC[C@]2(C(=O)O)CC[C@]3(C(=O)O)[C@H](CCC4[C@@]5(C)CC[C@H](O)C(C)(C)C5CC[C@]43C)C12 (stereo partly specified)
max response (CRL-7250): -0.813%
max response (HEK293): -5.51%

Cc1nc(NC(=O)N2CCCC2C(N)=O)sc1-c1csc(C(C)(C)C)n1 (stereo unspecified)
max response (CRL-7250): -8.95%
max response (HEK293): -25.9%

CC(NC(=O)C(O)C(C)C)C(=O)NC1C(=O)N(C)CCc2ccccc21 (stereo unspecified)
max response (CRL-7250): -0.526%
outcome (HEK293): inactive

Cc1nc2sc(C(=O)NCc3ccncc3)c(N)c2c(C)c1Cl
max response (CRL-7250): 0.486%
max response (HEK293): -2.15%

CC1=C(CCC(C)O[C@@H]2O[C@H](CO)[C@@H](O)[C@H](O)[C@H]2O)C(C)(C)CCC1=O (stereo partly specified)
max response (CRL-7250): -22.3%
max response (HEK293): 4.11%

CN(C)C1CCN(C(=O)c2ccc(NC(=O)Nc3ccc(-c4nc(N5CCOCC5)nc(N5CCOCC5)n4)cc3)cc2)CC1
Potency (CRL-7250): 16.4 nM (active)
Potency (HEK293): 51.7 nM (active)

CC(C)c1nnc(-c2ccc(-c3ccccc3)nc2)n1-c1cccc2nonc12
max response (CRL-7250): -7.02%
max response (HEK293): 3.01%

CC(=O)O[C@@H]1[C@@H](OC(=O)/C=C/c2ccccc2)[C@@H](OC(C)=O)[C@H](O[C@H]2[C@@H]3C=CO[C@@H](O[C@@H]4O[C@H](CO)[C@@H](O)[C@H](O)[C@H]4O)[C@@H]3[C@@]3(CO)O[C@@H]23)O[C@H]1C
outcome (CRL-7250): inactive
max response (HEK293): -5.93%

C[C@@H]1C(=O)O[C@H]2[C@@H](O)C34[C@H]5C[C@@H](C(C)(C)C)C36[C@@H](OC(=O)[C@@H]6O)O[C@@]4(C(=O)O5)[C@@]12O (stereo partly specified)
max response (CRL-7250): -0.587%
max response (HEK293): -1.43%

O=C(OCC1=CC(O)C2C=CO[C@@H](O[C@@H]3O[C@H](CO)[C@@H](O)[C@H](O)[C@H]3O)C12)c1ccccc1 (stereo partly specified)
max response (CRL-7250): -3.02%
max response (HEK293): -4.16%

O=C(O)c1ccc(OC2OC(CO)C(O)C(O)C2O)cc1 (stereo unspecified)
outcome (CRL-7250): inactive
max response (HEK293): -2.82%

C=C(C(=O)OC)C1C(O)CC2(C)C(O)CCC(=O)C2C1O (stereo unspecified)
max response (CRL-7250): -16.1%
max response (HEK293): -7.45%

CC1=CC2C(CC1OC1OC(CO)C(O)C(O)C1O)C(C)CC(=O)C2C(C)C (stereo unspecified)
max response (CRL-7250): 0.564%
max response (HEK293): -0.187%

CC12CCC3c4ccc(O)cc4CCC3C1CC(OC1OC(C(=O)O)C(O)C(O)C1O)C2O (stereo unspecified)
max response (CRL-7250): -23.2%
max response (HEK293): 4.04%

CC(C)C(=O)OC[C@H]1O[C@H](O[C@H]2O[C@H](CO)[C@@H](O)[C@H](O)[C@H]2O)[C@H](O)[C@@H](O)[C@@H]1O
max response (CRL-7250): -1.64%
max response (HEK293): 3.34%

C[C@H](C(=O)NC1CCCC1)N(C(=O)Cn1nnc(-c2ccc3c(c2)OCO3)n1)C1CCCCC1
outcome (CRL-7250): inactive
max response (HEK293): 2.96%

C(#Cc1nc2ncccc2nc1OCCN1CCCC1)c1ccccc1
Potency (CRL-7250): 6510 nM (active)
Potency (HEK293): 1840 nM (active)

CC1OC(OC2CCC3(C)C(CCC4(C)C3CC=C3C5CC(C)(C)CCC5(C(=O)OC5OC(CO)C(O)C(O)C5O)CCC34C(=O)O)C2(C)C)C(O)C(O)C1O (stereo unspecified)
outcome (CRL-7250): inactive
max response (HEK293): -0.856%

C/C=C1\[C@H](O[C@@H]2O[C@H](CO)[C@@H](O)[C@H](O)[C@H]2O)OC=C(C(=O)OC)[C@H]1CC(=O)OC[C@H]1O[C@@H](OCCc2ccc(O)cc2)[C@H](O)[C@@H](O)[C@@H]1O
max response (CRL-7250): -9.74%
max response (HEK293): 0.429%

CCC(COC)n1nnc2c(Nc3ccc(OC)cc3C)nc(C)cc21 (stereo unspecified)
outcome (CRL-7250): inactive
max response (HEK293): -7.21%

CC1(C)CC[C@]2(CO[C@@H]3O[C@H](CO)[C@@H](O)[C@H](O)[C@H]3O)[C@@H](O)C[C@]3(C)C(=CCC4[C@@]5(C)CC[C@H](O[C@@H]6O[C@H](CO[C@@H]7O[C@H](CO[C@@H]8OC[C@@H](O)[C@H](O)[C@H]8O)[C@@H](O)[C@H](O)[C@H]7O)[C@@H](O)[C@H](O)[C@H]6O)C(C)(C)C5CC[C@]43C)[C@@H]2C1 (stereo partly specified)
max response (CRL-7250): -5.37%
max response (HEK293): -6.51%

COC(=O)CC(O)C1OC(c2ccccc2)C(O)C1O (stereo unspecified)
max response (CRL-7250): -3.81%
max response (HEK293): 2.88%

CCc1cnn2c(NCc3ccc[n+]([O-])c3)cc(N3CCCCC3CCO)nc12 (stereo unspecified)
Potency (CRL-7250): 4.6 nM (active)
Potency (HEK293): 13 nM (active)

CC(C)=CCCC1(C)C=Cc2c(c(C)cc3c2[nH]c2ccccc23)O1 (stereo unspecified)
max response (CRL-7250): -19.1%
max response (HEK293): -24.1%

C=C(C)[C@@H]1CC[C@]2(C)CC[C@]3(C)[C@H](CC[C@@H]4[C@@]5(C)CC[C@@H](O)C(C)(C)[C@@H]5CC[C@]43C)[C@@H]12
max response (CRL-7250): -1.57%
max response (HEK293): -21%

From PubChem BioAssay (NCATS)
